# Source: PubChem BioAssay AID1851 (National Center for Advancing Translational Sciences (NCATS), 2009)
# Where “and” joins values, the source holds several entries; their conditions need not be identical. Identical values can stand only once. In all, about 16,000 compounds went through this assay and about 2,600 (16%) were called active. Roughly 20% stayed inconclusive and do not appear here. The call rests on the fitted dose curve; in most records, active means well fitted curve in the direction sought with a large enough effect; inconclusive means small, poorly fitted or top-dose-only effect, or effect the other way; inactive means no such curve, though single readings can be large or run the other way. A selection follows.
# Target: Cytochrome P450 2D6 (Homo sapiens) (UniProt P10635)
# Sequence (P10635 whole entry, looked up): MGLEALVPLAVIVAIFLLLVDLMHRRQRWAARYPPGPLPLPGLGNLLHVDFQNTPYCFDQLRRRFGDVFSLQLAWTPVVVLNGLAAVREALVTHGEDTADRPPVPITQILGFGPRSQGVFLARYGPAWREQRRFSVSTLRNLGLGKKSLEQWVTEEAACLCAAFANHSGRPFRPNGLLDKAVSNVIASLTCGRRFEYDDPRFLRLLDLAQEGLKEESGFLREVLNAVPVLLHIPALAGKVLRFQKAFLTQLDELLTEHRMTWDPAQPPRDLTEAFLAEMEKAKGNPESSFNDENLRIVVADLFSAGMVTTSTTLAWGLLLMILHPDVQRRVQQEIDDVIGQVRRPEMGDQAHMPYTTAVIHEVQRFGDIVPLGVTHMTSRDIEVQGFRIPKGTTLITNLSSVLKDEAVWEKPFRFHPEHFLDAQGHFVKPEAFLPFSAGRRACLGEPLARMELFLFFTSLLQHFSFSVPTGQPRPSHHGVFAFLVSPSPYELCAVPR
# Assay: Cytochrome panel assay with activity outcomes
# Conditions: recombinant CYP, pro-luciferin dealkylation, luminescence, p450-cyp2d6; series mostly up to 57.1 µM
# On the % scale 0 is the no-effect control and ±100 the full control effect.
Compound,AC50,"activity, negative = inhibition"
Cn1c(=O)cc(OCCCC(=O)N2CCN(c3ccccc3)CC2)c2ccccc21,inactive,–
Cn1cc(C(=O)N/N=C/C(Br)=C\c2ccccc2)ccc1=O,inactive,–
Cc1ccc(/S(C)=N/S(=O)(=O)c2ccc(C)cc2)cc1 (stereo not drawn),inactive,–
CC(Sc1ccc2c(c1)OCCO2)C(=O)Nc1ncc(Cl)cc1Cl (stereo not drawn),12.6 µM (active),–
COC(=O)c1ccccc1NC(=O)C1CCN(C(=O)c2ccc(OC)cc2)CC1,inactive,–
N=c1nc(N2CCCCC2)cc(N)n1O,inactive,–
C[C@H](N[C@@H](C)COc1ccccc1)[C@H](O)c1ccc(O)cc1,0.316 µM (active),–
Cc1ccc(-c2nc3ccccc3s2)cc1NC(=S)NC(=O)c1ccccc1,inactive,–
Nc1cc(=O)[nH]c(SCC(=O)Nc2ccc(S(=O)(=O)N3CCOCC3)cc2)n1,inactive,–
CSc1nc2n(n1)C(c1cccc(F)c1)C(C(=O)Nc1ccc(C)cc1C)=C(C)N2 (stereo not drawn),inactive,–
COn1c(-c2ccccc2)nc2c1CCc1nonc1-2,inactive,–
COc1ccccc1-c1cc(NCc2ccccc2)ncn1,20 µM (active),–
CCOc1ccc(N(C(C)C(=O)N/N=C(\C)c2cccc(NC(=O)c3ccccc3)c2)S(C)(=O)=O)cc1 (stereo not drawn),inactive,–
COC(=O)[C@@]1(Cc2ccc(F)cc2)[C@H]2c3cc(C(=O)N4CCCC4)n(CCc4ccc(O)c(O)c4)c3C[C@H]2CN1C(=O)c1ccccc1,12.6 µM (active),–
Cc1cccc(C)c1NC(=O)c1cc2c(=O)c3ccccc3oc2nc1C(F)(F)F,inactive,–
NC(N)=N/N=C(/c1ccccc1)c1ccc(O)cc1O,1.26 µM (active),–
O=c1c(-c2cc(F)cc(F)c2)nc2cnc(N3CCOCC3)nc2n1C[C@H]1CCCO1,inactive,–
O=[N+]([O-])c1cccc(-c2nc(-c3ccncc3)no2)c1,inactive,–
Cn1c(-c2ccc(CN3CCCCC3)o2)nc2ccccc21,inactive,–
O=C(Nc1ccccc1)N1CCC2(CC1)CCN(C(=O)c1ccco1)CC2,inactive,–
COc1cccc(OC)c1C(=O)Nc1cc(C)on1,inactive,–
CC(C)(C)C(=O)Nc1ccnc(-c2cccnc2)n1,inactive,–
CCn1c(CCNC(=O)c2ccc(Cl)cc2Cl)n[nH]c1=S,inactive,–
COc1cccc(-c2nccc(NCc3ccc(OC)cc3OC)n2)c1,12.6 µM (active),–
Cc1ccc(Oc2ncc(CN3CCOCC3)s2)cc1,inactive,–

Compound,AC50,"activity, negative = inhibition"
CO/N=C\[C@@H](OC)[C@H](C)/C=C\CC(=O)OC,–,9.03% [at 11.4 µM] (inactive)
O=c1[nH]ncn2cccc12,inactive,–
Cc1nc2ncnn2c(C)c1CCC(=O)NC(C)c1ccc2c(c1)OCCO2 (stereo not drawn),inactive,–
Cc1ccccc1Oc1ccc(-c2nc(N)nc(N)n2)cc1,inactive,–
Cc1nc(NC(=O)c2ccccc2)sc1-c1csc(Nc2ccc(F)cc2)n1,inactive,–
CC1(C)O[C@@H]2C[C@H]3[C@H]4C[C@H](F)C5=CC(=O)C=C[C@@]5(C)[C@@H]4[C@H](O)C[C@]3(C)[C@]2(C(=O)CO)O1,inactive,–
COc1ccc(OC)c(NC(=O)c2c3c(nc4ccccc24)CCC3)c1,inactive,–
CC(=C\C(=O)O)/C(=C/c1ccccc1)C(=O)O,inactive,–
Cc1cc(C)n(-c2ccc(C(=O)Nc3cc(C(F)(F)F)ccc3N3CCOCC3)cc2)n1,inactive,–
O=C(COc1ccc2ccccc2c1)Nc1ccc(Cc2ccncc2)cc1,0.355 µM (active),–
c1csc(CNc2cc(-c3ccoc3)ncn2)c1,15.8 µM (active),–
O=C(O)[C@@H](O)[C@@H](O)[C@@H](O)[C@@H](O)C(=O)O (tested in a mixture with another compound),inactive,–
Sc1ccc2ccccc2c1CNCc1ccccc1,1.26 µM (active),–
Cc1cccc2c(SCC(=O)NCC3CCCO3)nc(-c3ccc(F)cc3)nc12 (stereo not drawn),inactive,–
O=C(NCCN1CCN(C(=O)C(c2ccccc2)c2ccccc2)CC1)C(=O)Nc1ccccc1,inactive,–
COc1ccc2c(c1)CCC1C2CC[C@]2(C)[C@H](NCCCCCCN3C(=O)C=CC3=O)CC[C@@H]12 (stereo partly drawn),inactive,–
N#Cc1c(-c2ccccc2)cc(C2CC2)nc1SCC(=O)c1cccs1,inactive,–
Cn1c(-c2ccc3c(c2)OCO3)cnc1NCc1ccccc1,0.794 µM (active),–
CCCC[P+](CCCC)(CCCC)Cc1ccc(NC(=O)[C@@H](Cc2ccc3ccccc3c2)NC(=NC2CCCCC2)NC2CCCCC2)cc1,inactive,–
c1ccc2c3c([nH]c2c1)[C@@H]1[C@H]2CC[C@H]([C@H]4CCCN[C@H]42)N1CC3,7.94 µM (active),–
CCOC(=O)c1sc(NC(=O)CCCCCN2C(=O)c3cccc4cccc(c34)C2=O)nc1C,inactive,–
CN(Cc1ccco1)c1cc(-c2ccoc2)ncn1,inactive,–
N#C/C(=C(/O)CN1CCCCC1)c1nc(-c2ccc(Cl)cc2)cs1,inactive,–
Cn1c2c(c(=O)n(C)c1=O)CN(CCN1CCNCC1)CN2,inactive,–
COCCCNC(=O)/C=C/c1cccc(Cl)c1,inactive,–

Compound,AC50,"activity, negative = inhibition"
CC(=O)Nc1ccc(S(=O)(=O)NCC2CCC(C(=O)NCCC(C)C)CC2)cc1 (stereo not drawn),inactive,–
Cc1ccc(S(=O)(=O)NC(=O)c2cccn2C)cc1,inactive,–
COC(=O)[C@H](N)Cc1ccc(Cl)cc1,inactive,–
c1ccc(CN2CCC3(CCCc4ccccc43)CC2)cc1,0.251 µM (active),–
CSc1nncc(-c2ccc(F)c(F)c2)n1,inactive,–
COc1ccc(C2(CNC(=O)/C=C/c3ccco3)CCCC2)cc1OC,inactive,–
Cc1nnc(NC(=O)c2oc3c(ccc4ccccc43)c2C)s1,inactive,–
COc1c2ccoc2nc2c(OC)c(OC[C@H](O)C(C)(C)O)ccc12,inactive,–
CCc1c(C)c(C#N)c2nc3ccccc3n2c1Nc1c(C)n(C)n(-c2ccccc2)c1=O,inactive,–
Cc1c(NC(=O)CSc2nnnn2C)c(=O)n(-c2ccccc2)n1C,inactive,–
OC(CCCN1CCCCC1)(c1ccccc1)c1ccccc1,0.126 µM (active),–
CCC1CC(CSc2ncn[nH]2)OC1=O (stereo not drawn),inactive,–
Cc1cc(C(F)F)n2ncc(C(=O)NCc3ccccc3C(F)(F)F)c2n1,5.01 µM (active),–
O=C(COc1ccc(Cl)cc1)N1CCN(Cc2ccc3c(c2)OCO3)CC1,0.2 µM (active),–
COc1ccc(NC(=O)CSc2ccc3c4c(cccc24)C(=O)c2ccccc2-3)cc1,inactive,–
O=C(O)c1nnsc1COCc1ccccc1,–,7.15% [at 11.4 µM] (inactive)
Cc1cnc(CNc2ncncc2-c2ccc(C(=O)N(C)C)cc2)cn1,inactive,–
C=CC1=C(C)C2=Cc3c(C=C)c(C)c4[n]3[Sn+2][n]3c(c(C)c(CCC(=O)O)c3=CC3=NC(=C4)C(C)=C3CCC(=O)O)=CC1=N2,1.26 µM (active),–
Clc1ccc(Cn2c(CN3CCCC3)nc3ccccc32)cc1,1.26 µM (active) and 794 nM (active),–
Cn1cccc1C(=O)N1CCC2(CC1)CN(c1ccncc1)C2,inactive,–
O=C(NC(=S)Nc1ccc(Oc2ccc(Cl)cc2)cc1)c1ccccc1,inactive,–
NC(N)=Nc1nc2ccc([N+](=O)[O-])cc2[nH]1,–,2.98% [at 11.4 µM] (inactive)
Cc1noc(C)c1-c1nc(N2CCOCC2)c2ccccc2n1,inactive,–
C[C@H]1[C@@H](O)[C@@H](C)\C=C/C=C\C=C/C=C\C=C/C=C\C=C/[C@@H](O[C@H]2O[C@@H](C)[C@@H](O)[C@@H](N)[C@@H]2O)C[C@@H]2O[C@](O)(C[C@@H](O)C[C@@H](O)[C@@H](O)CC[C@@H](O)C[C@@H](O)CC(=O)O[C@H]1C)C[C@@H](O)[C@H]2C(=O)O (stereo in doubt),inactive,–
CC1CC(=O)c2cnc(N)nc2C1 (stereo not drawn),inactive,–

Compound,AC50,"activity, negative = inhibition"
CN(C)c1ccc(-c2noc(C3CCN(S(=O)(=O)c4cccc(C(=O)O)c4)CC3)n2)cc1,inactive,–
Cc1ccc2nc(-c3ccc(NC(=O)Cc4cccs4)cc3)[nH]c2c1,inactive,–
COC(=O)c1[nH]c2ccc(Br)cc2c1NC(=O)Oc1ccccc1,inactive,–
N=C(C[C@@H](O)COc1ccccc1-c1ccccc1)N1CCCCC1,31.6 µM (active),–
COc1ccccc1C(=O)N1CCN(c2ccccn2)CC1,inactive,–
Cc1c(NC(=O)C2CCN(S(=O)(=O)c3ccc(Cl)cc3)CC2)c(=O)n(-c2ccccc2)n1C,inactive,–
COc1cccc(OCC(=O)NN=C2c3ccccc3-c3ccccc32)c1,inactive,–
Cn1cccc1C(=O)N1CCC[C@@]2(CCN(Cc3ccccc3)C2)C1,2 µM (active),–
O=C(CP(=O)(c1ccccc1)c1ccccc1)Nn1cnnc1,inactive,–
Cc1ccc(S(=O)(=O)CCCS(=O)(=O)c2ccc(C)cc2)cc1,inactive,–
CC(=NCCN1CCN(C(=S)Nc2ccccc2)CC1)C1=C(O)CC(C)(C)CC1=O,inactive,–
O=C(c1cnccn1)N1CCC2(CC1)CCN(c1ccccc1)CC2,inactive,–
CN1[C@@H](CC(=O)c2ccccc2)CCC[C@@H]1C[C@@H](O)c1ccccc1,0.251 µM (active),–
Cc1ccc(SCCNC(=O)c2ccc(C)c(S(=O)(=O)Nc3ccccc3C)c2)cc1,7.94 µM (active),–
CCCc1nnc(NC(=O)c2cccs2)s1,inactive,–
Nc1ncnc2c([C@@H]3O[C@@H](CO)[C@H](O)[C@@H]3O)nsc12,–,-0.815% [at 11.4 µM] (inactive)
CO[C@H]1COC(=O)[C@@H](C)COC(=O)[C@@H](COCc2ccccc2)NC(=O)C/C=C\[C@H]1C,–,6.49% [at 11.4 µM] (inactive)
CO[C@H]1COC(=O)[C@H](C)COC(=O)[C@@H](Cc2ccccc2)NC(=O)C/C=C\[C@H]1C,–,3.3% [at 11.4 µM] (inactive)
Cc1cccc(NC(=O)NNC(=O)c2cc(-c3ccccc3Cl)nc3ccccc23)c1,inactive,–
Cn1c(=O)[nH]c(=O)c2c1nc(NCCCO)n2CCCc1ccccc1,inactive,–
CCCCN(C)S(=O)(=O)c1ccc(C(=O)Nc2nnc(CSC)o2)cc1,inactive,–
N#Cc1cccc(NC(=O)N2CC[C@@]3(CCCNC3)C2)c1,inactive,–
O=C(NC(=S)Nc1cccc(Cl)c1N1CCCC1)c1ccc(-c2cccc([N+](=O)[O-])c2)o1,inactive,–
